For 18 compounds, growth inhibition, inhibition and outcome results are on record in PubChem BioAssay.

Values without a mark were called inactive. For part of these data: Measured potencies and affinities stand elsewhere. The source made the active and inactive calls. Unless noted, no rule for the calls is given here.

Assay [1] is described as follows: antimalarial activity against Dd2 strain (AID 2302;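 active = growth inhibition above 50% at the single 2 µM test dose, taken to imply half-maximal potency below 2 µM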;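 also: 0% = DMSO untreated growth and 100% = chloroquine plus artemisinin killed control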). Particulars: P. falciparum Dd2 in RBCs, LDH growth readout, 72 h; at 2 µM; active compounds read high.
Assay [2] in a line: HepG2 cytotoxicity, primary screen, cytotoxicity control for P. falciparum antimalarial project, cell-based, ATP luminescence (AID 2303;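 active = inhibition above 50%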;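 also: 0% = DMSO wells and 100% = digitonin-killed cells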). Particulars: HepG2 viability, 24-48 h, at 10 µM, active compounds read high.
Assay [3] deals with L-lactate dehydrogenase (Plasmodium falciparum (isolate CDC / Honduras)) (UniProt Q27743). The assay is described as follows: PfLDH activity inhibition – cell lysate, 3D7 strain, counter-screen for P. falciparum growth inhibition project (AID 2304).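 Also: 0% = vehicle and 100% = reference inhibitor.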 Conditions: P. falciparum 3D7 crude extract, LDH APAD/NBT absorbance; at 2 µM; active compounds read high. Background: A counterscreen serves to expose hits that act by an unwanted route or on another target.
L-lactate dehydrogenase (Plasmodium falciparum (isolate CDC / Honduras)), sequence (Q27743 whole entry, looked up): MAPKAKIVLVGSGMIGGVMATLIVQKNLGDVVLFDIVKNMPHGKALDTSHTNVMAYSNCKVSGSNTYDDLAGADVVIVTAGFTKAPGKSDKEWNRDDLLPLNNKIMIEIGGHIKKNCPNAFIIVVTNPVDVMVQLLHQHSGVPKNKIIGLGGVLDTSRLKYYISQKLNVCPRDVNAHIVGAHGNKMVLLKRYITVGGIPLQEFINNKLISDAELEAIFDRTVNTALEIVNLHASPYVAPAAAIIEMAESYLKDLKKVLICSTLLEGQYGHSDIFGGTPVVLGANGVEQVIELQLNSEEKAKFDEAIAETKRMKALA

A short description of assay [4]: inhibition of 3D7 malaria parasite growth – strain 3D7 (AID 2306).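 Also: 0% = DMSO wells and 100% = chloroquine plus artemisinin control wells.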 Conditions: P. falciparum 3D7 erythrocytic growth, LDH absorbance, 72 h; at 2 µM; active compounds read high.
Assay [5] addresses Calcium-dependent protein kinase 1 (Plasmodium falciparum (isolate 3D7)) (UniProt P62344). As to the kind of experiment: PfCDPK1 kinase inhibitors, biochemical, TCAMS library (AID 1159585; cut-off not given, nearly all actives have IC50 up to about 0.98 µM;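 also: inhibitors leave more ATP so luminescence rises with inhibition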). Conditions: recombinant PfCDPK1, Kinase-Glo ATP depletion luminescence. (Kinase-Glo measures the ATP left after a reaction by luminescence.)
Assay [6] has as its target Plasmodium falciparum protein kinase 6 (PK6, PF3D7_1337100) (UniProt Q8IDW1). As to the kind of experiment: PfPK6 kinase inhibitors, biochemical, TCAMS library (AID 1159586). Particulars: recombinant PfPK6, Kinase-Glo ATP depletion luminescence.
Assay [7] addresses Protein kinase 7 (PK7), Plasmodium falciparum 3D7 (PF3D7_0213400) (UniProt Q7YTF7). The assay is described as follows: inhibition of Plasmodium PK7 catalytic activity – biochemical, TCAMS antimalarial set, Kinase-Glo luminescence (AID 1159587). Particulars: recombinant PfPK7, Kinase-Glo ATP depletion luminescence.
Assay [8] deals with Calcium-dependent protein kinase 4 (Plasmodium falciparum (isolate 3D7)) (UniProt Q8IBS5). As to the kind of experiment: PfCDPK4 kinase inhibitors, biochemical, TCAMS library (AID 1159588; cut-off not given, nearly all actives have IC50 up to about 0.91 µM). Conditions: recombinant PfCDPK4, Kinase-Glo ATP depletion luminescence.
Calcium-dependent protein kinase 4 (Plasmodium falciparum (isolate 3D7)), sequence (Q8IBS5 whole entry, looked up): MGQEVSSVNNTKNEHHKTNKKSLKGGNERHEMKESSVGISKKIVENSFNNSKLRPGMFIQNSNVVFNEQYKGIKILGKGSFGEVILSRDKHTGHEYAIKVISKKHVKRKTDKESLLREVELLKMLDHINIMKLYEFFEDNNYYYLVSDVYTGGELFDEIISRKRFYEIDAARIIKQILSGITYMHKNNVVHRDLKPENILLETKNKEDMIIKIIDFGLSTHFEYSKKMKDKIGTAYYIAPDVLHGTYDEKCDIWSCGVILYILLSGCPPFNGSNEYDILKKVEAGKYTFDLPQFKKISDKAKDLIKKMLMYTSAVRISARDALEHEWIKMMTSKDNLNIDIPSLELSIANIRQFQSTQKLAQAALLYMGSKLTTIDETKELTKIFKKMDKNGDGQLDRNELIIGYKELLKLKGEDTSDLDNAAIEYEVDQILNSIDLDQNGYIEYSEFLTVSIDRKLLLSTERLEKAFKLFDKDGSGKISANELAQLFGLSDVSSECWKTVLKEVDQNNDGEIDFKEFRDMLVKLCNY

Protein kinase 7 (PK7), Plasmodium falciparum 3D7 (PF3D7_0213400), sequence (Q7YTF7 1-343): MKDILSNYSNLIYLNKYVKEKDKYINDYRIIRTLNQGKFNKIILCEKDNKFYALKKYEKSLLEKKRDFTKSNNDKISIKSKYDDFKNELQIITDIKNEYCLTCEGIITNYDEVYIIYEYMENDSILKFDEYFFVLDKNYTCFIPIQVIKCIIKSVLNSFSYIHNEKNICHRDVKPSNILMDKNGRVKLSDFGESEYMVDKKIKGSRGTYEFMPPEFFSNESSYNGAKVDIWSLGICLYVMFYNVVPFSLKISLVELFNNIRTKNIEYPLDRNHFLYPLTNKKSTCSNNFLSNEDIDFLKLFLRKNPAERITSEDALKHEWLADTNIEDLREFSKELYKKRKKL
Calcium-dependent protein kinase 1 (Plasmodium falciparum (isolate 3D7)), sequence (P62344 whole entry, looked up): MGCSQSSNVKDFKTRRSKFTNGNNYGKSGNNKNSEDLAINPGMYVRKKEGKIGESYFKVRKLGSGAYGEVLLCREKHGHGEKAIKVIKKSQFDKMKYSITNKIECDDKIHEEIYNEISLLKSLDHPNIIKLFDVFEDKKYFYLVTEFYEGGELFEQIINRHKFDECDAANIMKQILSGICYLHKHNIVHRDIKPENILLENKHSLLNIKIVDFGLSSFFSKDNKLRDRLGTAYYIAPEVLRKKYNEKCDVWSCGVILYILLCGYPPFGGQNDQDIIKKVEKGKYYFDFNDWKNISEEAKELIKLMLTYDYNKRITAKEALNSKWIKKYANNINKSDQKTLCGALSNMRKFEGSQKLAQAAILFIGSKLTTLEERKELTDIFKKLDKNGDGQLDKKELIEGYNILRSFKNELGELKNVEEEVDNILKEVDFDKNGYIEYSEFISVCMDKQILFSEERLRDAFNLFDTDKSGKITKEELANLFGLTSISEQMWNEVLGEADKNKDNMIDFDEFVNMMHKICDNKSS
Plasmodium falciparum protein kinase 6 (PK6, PF3D7_1337100), sequence (Q8IDW1 1-305): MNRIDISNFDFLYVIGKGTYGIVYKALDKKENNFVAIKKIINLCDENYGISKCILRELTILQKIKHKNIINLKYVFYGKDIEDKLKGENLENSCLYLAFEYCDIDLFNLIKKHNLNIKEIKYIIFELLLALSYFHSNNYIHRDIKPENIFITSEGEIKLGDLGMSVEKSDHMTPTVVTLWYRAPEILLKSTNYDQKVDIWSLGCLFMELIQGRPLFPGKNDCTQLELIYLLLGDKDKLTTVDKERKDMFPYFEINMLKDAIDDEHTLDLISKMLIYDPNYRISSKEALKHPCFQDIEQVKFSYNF

The inhibition is the change of the read-out against control, counted positive when it falls. As to `Cc1cc(N2CCC(N(C)C)C2)nc(Nc2ccc(Cl)cc2)n1` (centres undefined), the growth inhibition was 17% in assay [1] and 99% (active) in assay [4]. Besides, the inhibition in assay [2] was 11%; in assay [3], 2%. Also, the result in assay [5], in assay [6], in assay [7] and in assay [8] was inactive.

Turning to `CCCOc1ccc(-c2nonc2NC(=O)c2ccccc2OC)cc1OCCC`, the growth inhibition in assay [1] is 82% (active); in assay [4] it was 98% (active). Moreover, the results for the inhibition in assay [2] and in assay [3] were 23% and -1%, respectively. Besides, the result in assay [5], in assay [6], in assay [7] and in assay [8] was inactive.

For `COc1cccc(C2=CC(C)(C)Oc3cc(OCCN(C)C)ccc32)c1`, the growth inhibition in assay [1] was 96% (active); in assay [4], 97% (active). The values for the inhibition in assay [2] and in assay [3] were 57% (active) and -4%, respectively. For the same compound, the result in assay [5], in assay [6], in assay [7] and in assay [8] was inactive.

For `Cc1ccc(CNC(=O)[C@H](CC(C)C)Nc2cc(C)nc(NCC3CCCCC3)n2)cc1`, the results for the growth inhibition in assay [1] and in assay [4] were 44% and 96% (active), respectively. For the same compound, the inhibition was 6% in assay [2] and -2% in assay [3]. Moreover, the result in assay [5], in assay [6], in assay [7] and in assay [8] was inactive.

As to `Cc1cccc2[nH]c(-c3ccc(-c4cccc(CNCCCNS(C)(=O)=O)c4)cc3)nc12`, the growth inhibition was 5% in assay [1] and 99% (active) in assay [4]. In addition, the values for the inhibition in assay [2] and in assay [3] were 5% and 2%, respectively. The outcome in assay [5], in assay [6], in assay [7] and in assay [8] was inactive.

On to `Cc1ccc2c(c1)NC[C@@]21CCN(C[C@@H](O)C2CCN(c3cc(C#N)ccn3)CC2)C[C@@H]1C`, for which the growth inhibition in assay [1] is 79% (active); in assay [4] it was 90% (active). In addition, the inhibition in assay [2] is 28%; in assay [3], -2%. The result in assay [5], in assay [6], in assay [7] and in assay [8] was inactive.

As for `Cc1cc(Nc2cccc(Cl)c2)nc2ccc(NC(=O)c3ccc(=O)[nH]c3)cc12`, the results for the growth inhibition in assay [1] and in assay [4] were 23% and 100% (active), respectively. Besides, the inhibition is 12% in assay [2] and 4% in assay [3]. Besides, the result in assay [5], in assay [6], in assay [7] and in assay [8] was inactive.

With `O=C(CSc1nc2ccccc2c(=O)n1C1CC1)Nc1cc(C(F)(F)F)ccc1Cl`, the growth inhibition is 96% (active) in assay [1] and 97% (active) in assay [4]. Also, the inhibition is 5% in assay [2] and 2% in assay [3]. Besides, the result in assay [5], in assay [6], in assay [7] and in assay [8] was inactive.

For `Cc1cc(NC(=O)Nc2ccc3nc(C)oc3c2)c2cc(Cl)ccc2n1`, the growth inhibition in assay [1] is 57% (active); in assay [4], 100% (active). The inhibition in assay [2] is -10%; in assay [3], -2%. The outcome in assay [5], in assay [6], in assay [7] and in assay [8] was inactive.

For the compound `CN1CCN(c2ccnc3ccc(NC(=O)Nc4ccc5ccccc5c4)cc23)CC1`, the growth inhibition in assay [1] is 99% (active); in assay [4], 101% (active). Moreover, the inhibition in assay [2] was 2%; in assay [3], -1%. In addition, the result in assay [5], in assay [6], in assay [7] and in assay [8] was inactive.

Regarding `Nc1cccc(CNCc2ccc(-c3cccc(-c4nc5ccc(F)cc5[nH]4)c3)cc2)c1`, the results for the growth inhibition in assay [1] and in assay [4] were 94% (active) and 101% (active), respectively. Also, the inhibition is 36% in assay [2] and -3% in assay [3]. The result in assay [5], in assay [6], in assay [7] and in assay [8] was inactive.

Turning to `COc1ccccc1C(=O)Nc1cccc(N2CCC(NCc3ccc(-n4cccn4)cc3)CC2)c1`, the growth inhibition in assay [1] is 30%; in assay [4], 86% (active). For the same compound, the inhibition was 9% in assay [2] and -1% in assay [3]. The result in assay [5], in assay [6], in assay [7] and in assay [8] was inactive.

Consider `Cc1cccc2[nH]c(-c3cccc(-c4ccc(NC(=O)c5cnccc5C(F)(F)F)cc4)c3)nc12`, for which the growth inhibition in assay [1] is 37%; in assay [4] it was 100% (active). In addition, the results for the inhibition in assay [2] and in assay [3] were 60% (active) and -3%, respectively. Moreover, the outcome in assay [5], in assay [6], in assay [7] and in assay [8] was inactive.

As to `Cc1cccc2[nH]c(-c3cccc(-c4cccc(NC(=O)c5ccncc5)c4)c3)nc12`, the growth inhibition was 78% (active) in assay [1] and 100% (active) in assay [4]. Moreover, the values for the inhibition in assay [2] and in assay [3] were 22% and -3%, respectively. The outcome in assay [5], in assay [6], in assay [7] and in assay [8] was inactive.

Take `CC(=O)Oc1cc(OCc2ccccc2)c(OC(C)=O)c(OCc2ccccc2)c1`: the growth inhibition in assay [1] was 78% (active); in assay [4], 94% (active). Also, the inhibition in assay [2] is 11%; in assay [3], 1%. Also, the outcome in assay [5], in assay [6], in assay [7] and in assay [8] was inactive.

On to `NC(N)=NN=CC(=O)Nc1ccc(C(F)(F)F)cc1`, for which the results for the growth inhibition in assay [1] and in assay [4] were 9% and 100% (active), respectively. In addition, the inhibition in assay [2] is 5%; in assay [3], 1%. The result in assay [5], in assay [6], in assay [7] and in assay [8] was inactive.

As for `COc1ccc(F)cc1-c1ccccc1CNC(=O)c1cnn(-c2ccc([N+](=O)[O-])cc2)c1C(F)(F)F`, the growth inhibition was 75% (active) in assay [1] and 89% (active) in assay [4]. Moreover, the values for the inhibition in assay [2] and in assay [3] were -3% and -4%, respectively. Also, the outcome in assay [5], in assay [6], in assay [7] and in assay [8] was inactive.

Take `Cc1ccc(C(C)C)c(Oc2cnc(NC(CO)c3ccccc3)nc2N)c1` (centres undefined): the figures for the growth inhibition in assay [1] and in assay [4] were 0% and 95% (active), respectively. For the same compound, the inhibition is 27% in assay [2] and 4% in assay [3]. For the same compound, the result in assay [5], in assay [6], in assay [7] and in assay [8] was inactive.
